PubChem BioAssay (NCATS)
Records with an inconclusive call do not appear. Calls of active or inactive are those of the source. Calls follow the shape of the dose curve; as a rule, active = well fitted inhibition curve with a large enough effect; inconclusive = small, poorly fitted or top-dose-only effect; inactive = flat fitted curve, though single readings scatter.

How the values were obtained:
Assay in all cases: Cytotoxic Profiling of Annotated Libraries Using Quantitative High-Throughput Screening (AID 1296008); also: nearly all actives have a fitted effect of over 60% in size
Details in all cases: Five cell lines viability, CellTiter-Glo ATP luminescence, 48-72 h; max response: hits give low values
[1] = system: CRL-7250
How it was run: (§1)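 Compounds were pin-transferred onto cells and incubated 48 or 72 hr at 37 degree Celsius, 95% humidity. CellTiter-Glo was added, plates sat 10 min at room temperature, then ATP-coupled luminescence was imaged as the viability read-out.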

[2] = system: HaCat
How it was run: as §1

[3] = system: KB-3-1
How it was run: as §1

[4] = system: NIH3T3
How it was run: as §1

Measured: max response
% is scaled to controls: 0 for no effect and ±100 for the full control effect.

CC(C)(CO)c1cc2cc(NC(=O)C3(c4ccc5c(c4)OC(F)(F)O5)CC3)c(F)cc2n1CC(O)CO (centres undefined)
inactive: [1] | [2] -17.2% | [3] | [4] -6.55%

C=C1C(=O)O[C@@H]2/C=C(/C)[C@@H](OC(C)=O)C/C=C(\C)C[C@@H](OC(=O)/C(=C/CO)CO)[C@@H]12
inactive: [1] 3.05% | [2] -3.88% | [3] | [4] 0.581%

O=C(c1ccc(F)cc1)N1CCCC(c2nc(-c3ccc(F)cc3)no2)C1 (centres undefined)
inactive: [1] -19.5% | [2] -5.25% | [3] -21.6% | [4] -12.8%

N#Cc1cc(C2=Nc3ccc(Br)cc3NC(=O)C2)ccn1
inactive: [1] -3.76% | [2] 4.97% | [3] 4.39% | [4]

C[C@@H]1O[C@@H](O[C@H]2CC[C@@]3(C)C(CC[C@]4(C)C3CC=C3[C@@H]5CC(C)(C)CC[C@]5(C(=O)O[C@@H]5O[C@H](CO)[C@@H](O)[C@H](O)[C@H]5O)CC[C@]34C)[C@]2(C)CO)[C@H](O)[C@H](O[C@@H]2O[C@H](CO)[C@@H](O)[C@H](O)[C@H]2O)[C@H]1O (some centres undefined)
inactive: [1] 1.26% | [2] -8.27% | [3] | [4] -2.37%

CC(=O)OC[C@]12[C@H](OC(C)=O)[C@H](OC(=O)c3ccccc3)[C@@H]3[C@@H](OC(C)=O)[C@]1(OC3(C)C)[C@H](C)C[C@H](OC(C)=O)[C@@H]2OC(=O)c1ccccc1
inactive: [1] | [2] -0.678% | [3] 4.67% | [4] 3.09%
